Bioassay records from PubChem BioAssay.
Tau ThT inhib = inhibitors of human tau fibril formation, thioflavin T binding; P10636; recombinant tau K18 P301L, heparin-induced fibrillization, ThT fluorescence; Potency, µM (top dose mostly 57.4 µM), for the others: top-dose activity, negative = inhibition, most hits filed as inhibitors; 270,000 tested, 2.1% active; AID 1460; also: nearly all actives have a fitted effect of over 55% in size
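Using a mix of unlabeled (15 uM) and Alexa 594-labeled (0.24 uM) tau K18 P301L, heparin-triggered fibrillization over 6 hr at 37 C was scored by ThT fluorescence.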
Tau FP inhib = inhibitors of human tau fibril formation | P10636 | Potency, µM (top dose mostly 57.7 µM), for the others: at the top dose activity, negative = inhibition, actives largely listed as inhibitors | K18 P301L tau heparin fibrillization, Alexa594 FP, 6 h | 280,000 tested, 0.39% active; also: nearly all actives have a fitted effect of over 55% in size
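Read-out: fluorescence polarization of Alexa 594-labeled tau (0.24 uM), 555 nm excitation, 632 nm emission. Mixtures held 15 uM unlabeled K18 P301L, compound and 20 uM heparin, pH 7 acetate buffer, incubated 6 hr at 37 C.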
HPGD inh = HPGD (human) dehydrogenase inhibition | purified HPGD, NADH fluorescence kinetic, PGE2 substrate | Potency, µM, inactives show at the top dose activity change, negative = inhibition, actives largely listed as inhibitors | 150,000 tested, 4.3% active; active = well fitted inhibition curve with a large enough effect, not every such curve was filed as active; inconclusive = small, poorly fitted or top-dose-only effect, or another doubt; inactive = no such curve, though single readings can be large or run the other way
Target sequence (P15428 whole entry, looked up): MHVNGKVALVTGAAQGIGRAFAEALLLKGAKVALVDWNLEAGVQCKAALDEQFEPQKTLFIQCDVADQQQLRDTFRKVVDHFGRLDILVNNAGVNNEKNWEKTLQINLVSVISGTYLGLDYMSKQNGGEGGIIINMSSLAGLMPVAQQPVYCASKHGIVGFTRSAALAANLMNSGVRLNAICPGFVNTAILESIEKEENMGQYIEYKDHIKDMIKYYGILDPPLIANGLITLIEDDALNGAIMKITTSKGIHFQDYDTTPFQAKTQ
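NADH formation kinetics: reaction with 30 uM PGE2 and 1 mM NAD+ (final), 20 nM enzyme, Tris-HCl pH 8 with Tween 20, after 15 min compound preincubation at room temperature. Fluorescence change, last versus first of five reads.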
ALDH1A1 block = blocks purified human ALDH1A1 activity; Purified ALDH1A1, NADH fluorescence, propionaldehyde substrate; P00352; 220,000 tested, 7.3% active; AID 1030; Potency, µM (titrated, usually from 75.3 µM), for inactives: at the top dose activity, negative = inhibition, usual class: inhibitors; active = well fitted inhibition curve with a large enough effect, not every such curve was filed as active; inconclusive = small, poorly fitted or top-dose-only effect, or another doubt; inactive = no such curve, though single readings can be large or run the other way;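 also: plate controls were no enzyme wells and a reference inhibitor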
Target sequence (P00352 whole entry, looked up): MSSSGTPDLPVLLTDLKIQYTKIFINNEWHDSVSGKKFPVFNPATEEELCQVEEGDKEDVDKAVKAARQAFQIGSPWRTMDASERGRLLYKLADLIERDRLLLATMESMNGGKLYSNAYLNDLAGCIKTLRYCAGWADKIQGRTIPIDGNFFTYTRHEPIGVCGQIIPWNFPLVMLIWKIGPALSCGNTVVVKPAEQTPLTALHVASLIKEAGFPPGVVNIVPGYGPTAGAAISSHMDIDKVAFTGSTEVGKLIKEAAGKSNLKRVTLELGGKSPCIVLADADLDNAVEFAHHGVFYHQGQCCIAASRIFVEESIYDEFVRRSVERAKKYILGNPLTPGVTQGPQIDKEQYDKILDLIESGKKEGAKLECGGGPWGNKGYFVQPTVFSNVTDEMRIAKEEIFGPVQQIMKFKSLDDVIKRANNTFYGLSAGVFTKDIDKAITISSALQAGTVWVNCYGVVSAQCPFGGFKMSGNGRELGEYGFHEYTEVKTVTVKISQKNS
NPSR antag = neuropeptide S receptor (human) antagonism, cAMP | Potency, µM (doses to about 38.3 µM), inactives show top-dose activity change, negative = inhibition, usual class: inhibitors | CHO-NPSR cells, cAMP TR-FRET, antagonist mode | Q6W5P4 | 220,000 tested, 1% active; also: nearly all actives have a fitted effect of over 50% in size
Tau fluor counter = counter-screen for tau fibril formation inhibitors; tau K18 P301L Alexa594 fluorescence, heparin fibrillization; 280,000 tested, 0.93% active; Potency, µM (titrated, usually from 57.7 µM), inactives show at the highest dose activity change, negative = decrease; AID 1463; also: nearly all actives have a fitted effect of over 55% in size
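Human tau K18 P301L (15 uM unlabeled, 0.24 uM Alexa 594-labeled) in 100 mM sodium acetate pH 7 with 20 uM heparin, 6 hr at 37 C. ThT 30 uM added, 1 hr ambient; Alexa 594 FP and total fluorescence read at 555/632 nm.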
Starred values were filed as active, the others as inactive; [ ] = dose if it differs, or a comment. This is a sample that favours compounds with a hit; in the whole collection about 9.5% have one here. Unless noted, calls follow the shape of the dose curve; as a rule, active = well fitted curve in the direction sought with a large enough effect; inconclusive = small, poorly fitted or top-dose-only effect, or another doubt; inactive = no such curve, though single readings can be large; an effect the other way counts as inactive or inconclusive. Unless noted, % is scaled to controls: 0 for no effect and ±100 for the full control effect; potency is read from the fitted curve at half-maximal effect.

How did Cc1ccc(N/N=C(\C#N)C(N)=S)c(C)c1 do in these assays?
Tau ThT inhib: -2.0%; Tau FP inhib: 1.2%; HPGD inh: 14.1µM*; ALDH1A1 block: inconclusive; NPSR antag: -19.8%; Tau fluor counter: -4.7%

What do the screens show for `C#CCCCCCCCCCCCC(O)CC(O)COC(C)=O` (stereo not given)?
Tau ThT inhib: inconclusive; Tau FP inhib: 8.4%; HPGD inh: -23.6%; ALDH1A1 block: 14.1µM*; Tau fluor counter: -25.0%

Results for N=C1C(c2ccc(Br)cc2)=C(O)C2CCc3ccccc3N12 (stereo not given) ?
Tau ThT inhib: inconclusive; Tau FP inhib: 1.2%; HPGD inh: -8.7%; ALDH1A1 block: -4.9%; NPSR antag: inconclusive; Tau fluor counter: -8.7%

How did COc1cc(OC)c(OC)cc1/C=N/NC(=O)c1cc(-c2cccn2C)n[nH]1 do in these assays?
Tau ThT inhib: 12.6µM*; Tau FP inhib: 10.9%; HPGD inh: inconclusive; ALDH1A1 block: -7.9%; NPSR antag: -14.0%[46.1 µM]; Tau fluor counter: inconclusive

How did Cc1ccc(Cl)cc1-c1ccc(C=Nc2ccc(N3CCOCC3)cc2)o1 do in these assays?
Tau ThT inhib: inconclusive; Tau FP inhib: 8.8%; HPGD inh: inconclusive; ALDH1A1 block: 10µM*; NPSR antag: -4.8%; Tau fluor counter: 14.4%

Results for CCN(CC)C(=O)CSc1nc(C)cc(-c2cccs2)c1C#N ?
Tau ThT inhib: -7.1%; Tau FP inhib: -1.0%; HPGD inh: -28.1%; ALDH1A1 block: 12.6µM*; NPSR antag: inconclusive; Tau fluor counter: -13.1%

What do the screens show for `CC(=O)c1cccc(NC(=S)NC(=O)c2ccc(C)cc2Cl)c1`?
Tau ThT inhib: 5.3%; Tau FP inhib: -1.8%; ALDH1A1 block: 8.91µM*; NPSR antag: -10.4%; Tau fluor counter: -7.3%

Results for CCCCOc1ccc(-c2ncc(N)cn2)cc1 ?
Tau FP inhib: 6.4%; NPSR antag: 3.6%; Tau fluor counter: -29.2%

How did COC(=O)c1ccc(NC(=O)N2CCc3c([nH]c4ccccc34)C2c2ccc(C)cc2)cc1 (stereo not given) do in these assays?
Tau ThT inhib: -0.7%; Tau FP inhib: -3.8%; Tau fluor counter: inconclusive

Results for CC[n+]1c(/C=C/C=C/N(C(C)=O)c2ccccc2)sc2ccccc21 ?
Tau ThT inhib: 11.2µM*; Tau FP inhib: inconclusive; HPGD inh: -26.4%; ALDH1A1 block: 3.55µM*; NPSR antag: -19.6%[46.1 µM]; Tau fluor counter: 8.91µM*[fluorescent]

Results for CCOCCCNC(=O)c1ccc(N(C)S(=O)(=O)c2ccc(OC)cc2)cc1 ?
Tau ThT inhib: -6.0%; Tau FP inhib: 1.6%; HPGD inh: 1.58µM*; ALDH1A1 block: -11.2%; NPSR antag: -14.9%[46.1 µM]; Tau fluor counter: -5.3%

How did Cc1ccc(-n2ncc3c(NC4CCCC4)ncnc32)cc1 do in these assays?
Tau ThT inhib: -4.5%; Tau FP inhib: -12.9%; Tau fluor counter: -14.1%

What do the screens show for `CN(C)CC(C)(C)CNS(=O)(=O)c1cccc(Cl)c1Cl`?
Tau ThT inhib: -4.6%; Tau FP inhib: -0.1%; HPGD inh: -3.3%; ALDH1A1 block: -3.3%; NPSR antag: -5.8%[46.1 µM]; Tau fluor counter: -3.7%

Results for COc1cccc(NS(=O)(=O)c2ccc3[nH]cc(C(=O)NC4CC4)c(=O)c3c2)c1 ?
Tau ThT inhib: 13.4%; Tau FP inhib: -18.8%; HPGD inh: -9.7%; ALDH1A1 block: 15.2%; NPSR antag: -14.1%[46.1 µM]; Tau fluor counter: -22.3%

How did COc1ccc(C/C(C)=N/NC(=O)C2COc3ccccc3O2)cc1 (stereo not given) do in these assays?
Tau ThT inhib: -7.5%; Tau FP inhib: -4.4%; ALDH1A1 block: inconclusive; NPSR antag: 3.1%; Tau fluor counter: -0.1%

What do the screens show for `C/C=C\C1=C(CO)[C@H](O)[C@H]2OC2[C@@H]1O` (stereo not given in full)?
Tau ThT inhib: -14.2%[11.5 µM]; Tau FP inhib: -4.3%[11.6 µM]; ALDH1A1 block: 10.9%[13.5 µM]; Tau fluor counter: -17.1%[11.6 µM]

Results for COc1ccc(C(=O)/C=C/N(C)C)cc1 ?
Tau ThT inhib: inconclusive; Tau FP inhib: inconclusive; HPGD inh: 25.1µM*; ALDH1A1 block: 7.94µM*; NPSR antag: -7.5%[46.1 µM]; Tau fluor counter: -13.6%

What do the screens show for `CCOc1cc(C(C#N)N2CCOCC2)ccc1OC` (stereo not given)?
Tau ThT inhib: -8.6%; Tau FP inhib: 0.6%; HPGD inh: 0.3%; ALDH1A1 block: inconclusive; NPSR antag: 8.7%[46.1 µM]; Tau fluor counter: -1.8%

Results for Cc1ccc(C(CC(=O)Nc2cc(C)cc(C)c2)N2Cc3ccccc3C2=O)cc1 (stereo not given) ?
Tau ThT inhib: -3.3%; Tau FP inhib: -6.4%; Tau fluor counter: -15.6%

What do the screens show for `CC1(C)CC(=O)C(C=Nc2cccnc2/N=C/C2=C(O)CC(C)(C)CC2=O)=C(O)C1`?
Tau ThT inhib: inconclusive; Tau FP inhib: -1.1%; ALDH1A1 block: 2.24µM*; NPSR antag: 17.1%; Tau fluor counter: -4.4%

Results for COc1cccc(NC(=O)Nc2cc(-c3cn4cccnc4n3)ccc2OC)c1 ?
Tau ThT inhib: inconclusive; Tau FP inhib: -4.0%; Tau fluor counter: 20µM*[quencher]

How did COc1cccc(CNC(=O)Cn2cccc2)c1 do in these assays?
Tau ThT inhib: -6.1%; Tau FP inhib: -3.4%; HPGD inh: 14.1µM*; ALDH1A1 block: -1.3%; NPSR antag: -9.5%[46.1 µM]; Tau fluor counter: -4.8%

What do the screens show for `O=C(CC1C(=O)NCCN1C(=O)Nc1ccccc1)Nc1ccc(F)cc1` (stereo not given)?
Tau ThT inhib: 0.8%; Tau FP inhib: 0.9%; ALDH1A1 block: 3.5%; NPSR antag: -4.3%; Tau fluor counter: -9.6%

How did Cc1nn2c(NC(C)C)c3c(nc2c1-c1ccccc1)CCC3 do in these assays?
Tau ThT inhib: 28.2µM*; Tau FP inhib: inconclusive; NPSR antag: inconclusive; Tau fluor counter: inconclusive

Results for O=C(NNC(=S)Nc1ccccc1)c1ccc2ncccc2c1 ?
Tau ThT inhib: inconclusive; Tau FP inhib: -3.0%; ALDH1A1 block: 22.4µM*; NPSR antag: -11.7%; Tau fluor counter: -6.3%

How did CN(CC(=O)NC1CCCCCC1)S(=O)(=O)c1ccc2c(c1)n(C)c(=O)c(=O)n2C do in these assays?
Tau ThT inhib: -2.4%; Tau FP inhib: 2.5%; HPGD inh: -12.2%; ALDH1A1 block: -0.5%; NPSR antag: -10.9%[46.1 µM]; Tau fluor counter: -2.5%
